DAX1 inh-1: DAX1 (NR0B1) inhibitors, primary screen, cell-based, HEK293, Gal4-DAX1, luciferase luminescence; Nuclear receptor subfamily 0 group B member 1 (Homo sapiens), P51843; HEK293 Gal4-DAX1 luciferase reporter; inhibition, % at 6.75 µM; hit rate 0.99% among 340,000; AID 504766, 2011;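 active = inhibition above the mean over all tested compounds plus 3 SD, cut at about 4.2% in these data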;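 note: 0% = DAX1-transfected cells with DMSO and 100% = empty-vector control cells with DMSO; inhibition shows as a rise in luminescence from relieved DAX1 repression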
AHR act: AHR activators, primary screen, cell-based, luminescence, luciferase reporter, human; activation, % at 5 µM; AHR-responsive luciferase reporter cells; AID 2796, 2010; hit rate 2.5% among 320,000; in the data active = activation above about 47%;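 note: 0% = vehicle wells and 100% = reference agonist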
Target sequence (P35869 whole entry, looked up): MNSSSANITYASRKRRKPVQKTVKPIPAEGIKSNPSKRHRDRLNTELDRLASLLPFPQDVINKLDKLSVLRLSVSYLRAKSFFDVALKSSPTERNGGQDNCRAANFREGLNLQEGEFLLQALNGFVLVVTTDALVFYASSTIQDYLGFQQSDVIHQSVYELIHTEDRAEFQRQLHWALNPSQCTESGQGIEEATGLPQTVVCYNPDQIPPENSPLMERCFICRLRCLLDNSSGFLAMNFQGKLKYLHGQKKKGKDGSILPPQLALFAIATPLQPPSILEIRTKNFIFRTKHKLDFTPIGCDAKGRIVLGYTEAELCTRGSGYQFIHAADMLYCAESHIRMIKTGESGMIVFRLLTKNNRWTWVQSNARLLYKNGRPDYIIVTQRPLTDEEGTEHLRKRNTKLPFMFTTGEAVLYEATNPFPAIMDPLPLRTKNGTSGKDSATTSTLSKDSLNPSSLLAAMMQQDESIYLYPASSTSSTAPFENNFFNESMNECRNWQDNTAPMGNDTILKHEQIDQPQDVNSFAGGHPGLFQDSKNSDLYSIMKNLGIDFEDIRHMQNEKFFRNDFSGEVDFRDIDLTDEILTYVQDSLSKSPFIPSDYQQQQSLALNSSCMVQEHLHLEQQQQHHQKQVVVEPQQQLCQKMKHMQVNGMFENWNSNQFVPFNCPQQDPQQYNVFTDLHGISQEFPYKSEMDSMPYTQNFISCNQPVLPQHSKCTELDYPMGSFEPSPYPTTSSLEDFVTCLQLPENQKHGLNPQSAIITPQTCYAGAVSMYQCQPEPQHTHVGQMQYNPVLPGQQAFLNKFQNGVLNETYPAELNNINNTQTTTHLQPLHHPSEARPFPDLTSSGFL
hcDAF12 agonist: H. contortus DAF-12 nuclear receptor activators, primary screen, cell-based, luminescence, HEK293, lit1-tk-luc reporter | HEK293 hcDAF-12 lit1-tk-luc reporter; 0% DMSO, 100% Δ7-dafachronic acid | hit rate 1.4% among 370,000 | AID 652067, 2013 | activation, % at 6.8 µM;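 active = activation above the mean of all tested compounds plus 3 SD, cut at about 5.5% in these data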;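 note: 100% = response to 3 µM Δ7-dafachronic acid high control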
ssDAF12 agonist: S. stercoralis DAF-12 nuclear receptor activators, primary screen, cell-based, luminescence, HEK293, GRIP1 co-expression, lit1-tk-luc; Nuclear hormone receptor DAF-12 (Strongyloides stercoralis); HEK293 ssDAF-12/GRIP1 lit1-tk-luc reporter; % of 3 µM dafachronic acid response; activation, % at 6.8 µM; hit rate 1% among 370,000; AID 652126, 2013;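 active = activation above the mean over all tested compounds plus 3 SD, cut at about 0.9% in these data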;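 note: 0% = DMSO-only wells and 100% = 3 µM delta7-dafachronic acid wells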
DAX1 inh-2: DAX1 (NR0B1) inhibitors on StAR promoter, primary screen, cell-based, luminescence, SF-1 (NR5A1), full-length DAX-1. inhibition, % at 6.8 µM. HEK293T StAR-luciferase reporter, SF-1/DAX-1 repression relief. hit rate 1.1% among 370,000;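 active = inhibition above the mean over all tested compounds plus 3 SD, cut at about 3.6% in these data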;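 note: 0% = DAX-1 cells with DMSO and 100% = cells lacking DAX-1 with DMSO; higher inhibition means more luminescence from relief of DAX-1 repression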
hgDAF12 agonist: H. glycines DAF-12 receptor agonists, primary screen, cell-based, luminescence, HEK293, GAL4 fusion, UAS-luciferase. HEK293 GAL4-hgDAF12 UAS-luciferase reporter, agonist luminescence; normalized to butyrate control. activation, % at 6.8 µM. hit rate 1.8% among 370,000. AID 687014, 2013;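 active = activation above a cutoff set at the mean of all screened compounds plus 3 SD, cut at about 10% in these data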;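 note: 0% = DMSO wells and 100% = sodium butyrate wells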
LXR ag: LXR agonists, Gal4 luciferase reporter, confirmation, counter-screen for hcDAF-12 agonist project, cell-based, luminescence, HEK293, H. contortus campaign. HEK293 Gal4-LXR tk-luc reporter, 24 h; normalized: DMSO 0%, positive control 100%. activation, % at 6.8 µM. 3,400 tested, under 10 active. shares compounds with hcDAF12 agonist. AID 743027, 2013;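 active = mean percent activation of the reporter above a cutoff set as the average over tested compounds plus their standard deviation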
hcDAF12 conf: H. contortus DAF-12 receptor agonists, confirmation, cell-based, luminescence, HEK293, lit1-tk-luc, triplicate; HEK293 hcDAF-12 lit1-tk-luc reporter; % of Δ7-dafachronic acid response; shares compounds with hcDAF12 agonist; AID 743032, 2013; hit rate 61% among 3,400; activation, % at 6.8 µM;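 active = mean activation across triplicate tests above the threshold derived from the earlier primary screen, cut at about 5.5% in these data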;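 note: 0% = DMSO only wells and 100% = 3 µM Δ7-dafachronic acid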
Starred values were filed as active, the others as inactive. This is a sample that favours compounds with a hit; in the whole collection about 5.7% have one here.

What do the screens show for `CC(=O)c1sc(N/N=C/c2cccc(O)c2)nc1C`?
DAX1 inh-1: 0; AHR act: 1; hcDAF12 agonist: 7.1*; ssDAF12 agonist: 0; DAX1 inh-2: 0; hgDAF12 agonist: 12*; LXR ag: 1; hcDAF12 conf: 5

What do the screens show for `CC(=O)NCc1ccc(S(=O)(=O)N/N=C/c2ccc(Br)cc2)cc1`?
DAX1 inh-1: 0; AHR act: 7; hcDAF12 agonist: 9.0*; ssDAF12 agonist: 0; DAX1 inh-2: 0; hgDAF12 agonist: -1; LXR ag: 0; hcDAF12 conf: 2

Results for O=C(O)c1ccc(-c2noc(-c3ccccc3F)n2)cc1 ?
DAX1 inh-1: -3; AHR act: -2; hcDAF12 agonist: 6.8*; ssDAF12 agonist: 0; DAX1 inh-2: 2; hgDAF12 agonist: 8; LXR ag: 2; hcDAF12 conf: 7.0*

What do the screens show for `CCOC(=O)c1cnc(Nc2nc3ccccc3o2)nc1C`?
DAX1 inh-1: -1; AHR act: -1; hcDAF12 agonist: 6.8*; ssDAF12 agonist: 0; DAX1 inh-2: 4.2*; hgDAF12 agonist: 11*; LXR ag: 0; hcDAF12 conf: 1

What do the screens show for `Cc1cccc(NC(=O)c2ccc(Cl)c(NC(=O)c3ccncc3)c2)c1C`?
DAX1 inh-1: 0; AHR act: -1; hcDAF12 agonist: -2; ssDAF12 agonist: -1; DAX1 inh-2: 0; hgDAF12 agonist: -3

How did COc1cccc2c(N/N=C/c3ccccc3)cc(C)nc12 do in these assays?
DAX1 inh-1: 0; AHR act: 6; hcDAF12 agonist: 0; ssDAF12 agonist: -1; DAX1 inh-2: 0; hgDAF12 agonist: 0

What do the screens show for `O=C(O)/C=C/c1ccc(S(=O)(=O)NCc2cccnc2)cc1`?
DAX1 inh-1: 3; AHR act: 1; hcDAF12 agonist: -1; ssDAF12 agonist: -2; DAX1 inh-2: 0; hgDAF12 agonist: -1

Results for Oc1[nH]c2ccccc2c1C=Nc1ccc2c(c1)OCCO2 ?
DAX1 inh-1: 2; hcDAF12 agonist: 8.4*; ssDAF12 agonist: 1; DAX1 inh-2: 3; hgDAF12 agonist: 13*; LXR ag: 1; hcDAF12 conf: 6.9*

How did COc1ccc(OCc2cc(C(=O)N3CCC(OC)CC3)no2)c2ccccc12 do in these assays?
DAX1 inh-1: 3; AHR act: 51*; hcDAF12 agonist: 7.8*; ssDAF12 agonist: 1; DAX1 inh-2: 3.8*; hgDAF12 agonist: 9; LXR ag: 0; hcDAF12 conf: 6.4*

How did Cc1ccc(/C=C/C(=O)C2C(=O)c3ccccc3C2=O)cc1 do in these assays?
DAX1 inh-1: -2; AHR act: 7; hcDAF12 agonist: 8.7*; ssDAF12 agonist: 0; DAX1 inh-2: 2; hgDAF12 agonist: 8; LXR ag: 1; hcDAF12 conf: 12*

Results for Cc1cc(=O)oc2ccc(OC(=O)CN3C(=O)c4cccc([N+](=O)[O-])c4C3=O)cc12 ?
DAX1 inh-1: 0; AHR act: 19; hcDAF12 agonist: 8.8*; ssDAF12 agonist: -1; DAX1 inh-2: 0; hgDAF12 agonist: 1; LXR ag: 0; hcDAF12 conf: 2

What do the screens show for `Cc1ccccc1/C=C1\SC(=S)N(/N=C/c2cc([N+](=O)[O-])ccc2O)C1=O`?
DAX1 inh-1: 0; AHR act: 0; hcDAF12 agonist: -1; ssDAF12 agonist: -1; DAX1 inh-2: 0; hgDAF12 agonist: 0

How did Cc1nc2c(-c3ccccc3)cnn2c(N2CCOCC2)c1C do in these assays?
DAX1 inh-1: 3; AHR act: 32; hcDAF12 agonist: 12*; ssDAF12 agonist: 0; DAX1 inh-2: 3; hgDAF12 agonist: 13*; LXR ag: 1; hcDAF12 conf: 9.0*

How did O=C(NC(=S)Nc1ccc(Cl)cc1)c1ccccc1 do in these assays?
DAX1 inh-1: 1; AHR act: 15; hcDAF12 agonist: 8.0*; ssDAF12 agonist: -1; DAX1 inh-2: 1; hgDAF12 agonist: 13*; LXR ag: 1; hcDAF12 conf: 3

How did CC1CCN(c2ccc3c(c2)S(=O)(=O)c2cccc(C(=O)NC4CCCCC4)c2C3=O)CC1 do in these assays?
DAX1 inh-1: 0; AHR act: 3; hcDAF12 agonist: 1; ssDAF12 agonist: -1; DAX1 inh-2: 0; hgDAF12 agonist: -1

Results for Cc1cc(NC(=O)c2ccc(NC(=O)c3cccs3)cc2)no1 ?
DAX1 inh-1: 0; AHR act: 20; hcDAF12 agonist: -2; ssDAF12 agonist: -1; DAX1 inh-2: 0; hgDAF12 agonist: -2

What do the screens show for `Cc1cc(-c2ccc3c(c2)COc2c4ccccc4nn2-3)on1`?
DAX1 inh-1: 4.8*; AHR act: -8; hcDAF12 agonist: 9.0*; ssDAF12 agonist: 0; DAX1 inh-2: 4.5*; hgDAF12 agonist: 10; LXR ag: 2; hcDAF12 conf: 10*

How did O=C(O)c1ccccc1-c1noc(-c2ccccc2F)n1 do in these assays?
hcDAF12 agonist: 7.3*; ssDAF12 agonist: 0; hgDAF12 agonist: 12*; LXR ag: 1; hcDAF12 conf: 5

Results for O=C(C1Cc2ccccc2CN1C(=O)c1ccccc1)N1CCN(c2ccccc2)CC1 (stereo not given) ?
DAX1 inh-1: 0; AHR act: 0; hcDAF12 agonist: 0; ssDAF12 agonist: -1; DAX1 inh-2: 1; hgDAF12 agonist: -3

How did O=[N+]([O-])c1nn(-c2ccccc2)n(O)c1=NCc1ccc2c(c1)OCO2 do in these assays?
DAX1 inh-1: 1; AHR act: 2; hcDAF12 agonist: 2; ssDAF12 agonist: -1; DAX1 inh-2: 1; hgDAF12 agonist: 4

Screens: PubChem, The Scripps Research Institute Molecular Screening Center
